Screens from PubChem.
12-LOX inh = Primary qHTS assay for inhibitors of human arachidonate 12S-lipoxygenase (ALOX12): Round 2 | Polyunsaturated fatty acid lipoxygenase ALOX12 (Homo sapiens), P18054 | purified 12hLO, xylenol orange hydroperoxide absorbance | Potency, µM (highest dose often 108 µM), inactives show at the top dose activity change, negative = inhibition, most hits filed as inhibitors | 580,000 tested, 1.1% active | AID 1671190, 2021; active means well fitted inhibition curve with a large enough effect; inconclusive means small, poorly fitted or top-dose-only effect, or another doubt; inactive means no such curve, though single readings can be large or run the other way; further: potency means the concentration at half of the fitted maximal effect; on the % scale 0 is the no-effect control and ±100 the full control effect
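Hydroperoxide product was detected by ferrous iron/xylenol orange as the 573 to 405 nm absorbance ratio. Arachidonic acid at 40 uM (final) was turned over for 30 min at room temperature by 150 nM human 12hLO, pH 7.0 Hepes buffer, after 15 min compound preincubation.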
LDHA block = qHTS assay for inhibitors of human lactate dehydrogenase; purified LDHA, NADH/diaphorase-resazurin fluorescence; stronger effect = lower value; 480,000 tested, 0.15% active; L-lactate dehydrogenase A chain (Homo sapiens), P00338; activity change, % (values are at about 110 or 230 µM); AID 1347041, 2019; in the data active means activity change below about -30%; inconclusive means mostly about -25% to -30%;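 further: plate controls were DMSO wells for no effect and wells without enzyme for full effect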
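Enzyme activity of human lactate dehydrogenase 5 (2 nM; 0.06 mM NADH, 0.2 mM pyruvate, 5 min, RT) is measured via a resazurin/diaphorase fluorescence readout of residual NADH.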
BCR signal inh = qHTS Assay to Find Inhibitors of Chronic Active B-Cell Receptor Signaling; ABC-DLBCL IkBa-CBG/CBR reporter, luminescence ratio, 4 h; Potency, µM (highest dose often 46.1 µM), inactives show at the top dose activity change, negative = inhibition, most hits filed as inhibitors; 340,000 tested, 0.05% active; AID 493014, 2011; active means well fitted inhibition curve with a large enough effect in the signal ratio, with a control signal flat, not every such curve was filed as active; inconclusive means small, poorly fitted or top-dose-only effect, or effect the other way, or a change in a side signal; the % refers to the signal ratio;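 further: potency means the concentration at half of the fitted maximal effect; plate controls were basal doxycycline-induced cells for no effect and cells given 10 µM MG132 for full effect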
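TMD8 human ABC-DLBCL cells with doxycycline-inducible IκBα–green luciferase fusion and unfused red luciferase, in 0.5% FBS medium; compounds up to 46 uM, 4 h at 37C. Green/red luminescence ratio, filter-overlap corrected, fitted to concentration-response curves.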
KCNH2 3.1 inh = qHTS for Inhibitors of KCHN2 3.1: Mutant qHTS. U2OS KCNH2 3.1, thallium flux FluxOr; stronger effect = lower value. 340,000 tested, 0.95% active. Potassium voltage-gated channel subfamily H member 2, brain isoform KCNH2 3.1 (human). activity change, % (tested at about 1.8 µM);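 active means maximum activity change below -70%; inconclusive means maximum activity change from -70% to -50%; inactive means maximum activity change above -50%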;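 further: thallium influx rate constant from kinetic fluorescence after stimulation buffer; on the % scale 0 is the no-effect control and ±100 the full control effect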
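Channel expression came from 3.1 mutant virus (1.77 x 10^8 /mL) applied to suspended U2OS cells for 4 h. Flux was tracked with FluxOr dye plus Red40 quencher, and kinetic rate constants normalized to controls.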
ClpP mod = qHTS Assay for Activators of ClpP. Potency, µM (titrated, usually from 57.5 µM), for inactives: at the top dose activity change, negative = active. AID 651965, 2013. purified B. subtilis ClpP, FRET peptide cleavage, 20 min. 340,000 tested, 1.9% active. ATP-dependent Clp protease proteolytic subunit (Bacillus subtilis (strain 168)), P80244; active means well fitted falling curve with a large enough effect; inconclusive means small, poorly fitted or top-dose-only effect; inactive means no such curve, though single readings can be large or run the other way; further: potency means the concentration at half of the fitted maximal effect; the source files actives as falling curves though it sought activators and does not explain the sign; nearly all actives have a fitted effect of over 65% in size
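Buffer: 100 mM Tris/HCl pH8, 100 mM KCl, 0.05% low protease BSA, 2.5% glycerol, 0.01% Tween-20. ClpP 10 microg/mL final; 20 min RT; delta FRET normalized to ADEP and DMSO controls.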
KCNH2 WT inh = qHTS for Inhibitors of KCHN2 3.1: Wildtype qHTS. Voltage-gated inwardly rectifying potassium channel KCNH2 (Homo sapiens), Q12809. U2OS, BacMam KCNH2, thallium flux FluxOr; stronger effect = lower value. activity change, % at 1.84 µM. 340,000 tested, 0.37% active;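 active means maximum activity change below -70%; inconclusive means maximum activity change between -70% and -50%; inactive means maximum activity change above -50%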; further: on the % scale 0 is the no-effect control and ±100 the full control effect
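U2OS cells transduced with wild-type KCNH2 virus are loaded with FluxOr dye for 45 min, and thallium flux is measured in kinetic reads before and after stimulation buffer. Rate constants are normalized to DMSO controls.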
An asterisk follows results filed as active; i = inactive; ? = inconclusive; . = no result given; [ ] = remark or other dose. Compounds with a hit are over-represented: about 3% of the library has one in this group of screens.

SMILES	12-LOX inh	LDHA block	BCR signal inh	KCNH2 3.1 inh	ClpP mod	KCNH2 WT inh
O=C1NCc2ccccc2CC12CCN(Cc1ccc(Oc3ccccc3)cc1)C2 (stereo not drawn)	35µM*	.	.	.	.	.
CN(C)c1ccc(/C=C2\C(=O)/C(=C\c3ccc(N(C)C)cc3)c3ccccc32)cc1	.	.	.	.	0%	.
O=C(NCc1ccncc1)C(=O)NCc1ccncc1	-26%	-4	1%	-1	.	-21
CS(=O)(=O)C1=NSC2=NC(=O)/C(=C\c3cccn3-c3ccc(Cl)cc3)C(=N)N21	?	-109*	?	-16	-1%	17
O=C(NCCNc1ncccn1)Nc1ccc2c(c1)Cc1ccccc1-2	-44%	-3	.	.	.	.
COC(=O)c1ccc2[nH]c(C)c(CN3CCCC3)c(=O)c2c1	-5%	-3	1%	29	28µM*	-21
Cn1c(=O)[nH]c(=O)c2c1nc(N1CCN(CC(N)=O)CC1)n2Cc1ccccc1Cl	-32%	-8	.	.	.	.
O=C(c1c(Cl)cccc1Cl)N1CCN(c2ccccn2)CC1	16%	-2	-1%	10	32µM*	-9
Nc1nc(-c2ccccc2)nc2sc3c(c12)CCCC3	-2%	-7	?	-13	32µM*	2
Cn1cc(CN[C@H]2[C@H](O)[C@H](O)C[C@@H]2c2cccnc2)c2ccccc21	45µM*	.	.	.	.	.
CCOC(=O)c1ccccc1NC1OC(=O)c2ccccc21 (stereo not drawn)	0%	-4	2%	23	28µM*	-6
O=C(CCl)N1c2ccccc2Sc2c1ccc1ccccc21	35µM*	9	.	5	-1%	19
Cc1ccc(S(=O)(=O)NCc2ccccc2)cc1	-27%	-4	-1%	2	0%	-19
S=C(SSC(=S)N1CCOCC1)N1CCOCC1	5µM*	12	.	.	1%	.
O=C1NC(=NC2CCCC2)C2(CCCN([S+](=O)([O-])c3cccs3)C2)N1c1cc(F)cc(F)c1 (stereo not drawn)	2%[6.33 µM]	.	.	.	.	.
CCC(NC(=O)Cn1cnc2sc(C)c(-c3ccccc3)c2c1=O)c1ccc(C)cc1 (stereo not drawn)	?	0	.	.	.	.
Cc1ccc(N2C(=O)c3ccccc3NC2C(C)Cc2ccc3c(c2)OCO3)cc1 (stereo not drawn)	?	0	?	.	32µM*	-10
O=C(NCc1ccc(Cl)cc1)c1ccc2c(c1)NC(=O)C(CS(=O)(=O)Cc1ccc(F)cc1Cl)N2 (stereo not drawn)	?	-1	.	.	4%	.
CCn1c(SC(C)C(=O)c2ccc(Br)cc2)n[nH]c1=O (stereo not drawn)	0%	-12	.	.	.	.
Cc1cc(/C=C2/C(=N)N3C(=NC2=O)SN=C3S(C)(=O)=O)c(C)n1-c1ccccc1F	?	-5	17%	-2	.	i
COc1ccc(Oc2c(C)oc3cc(O)ccc3c2=O)cc1	1%	0	.	.	.	.
CC(=O)c1c(C)[nH]c(C(=O)N2CCN(c3ccc(F)cc3)CC2)c1C	2%	1	-5%	16	0%	11
CCn1cnnc1-c1cccc(NC(=O)Cc2ccc(F)cc2)c1	-6%	-2	.	.	.	.
CCCCC(=O)Nc1ccc2oc(-c3cccnc3)nc2c1	-12%	8	12%	-10	18µM*	8
Cc1c(Cc2ccccc2)c(=O)oc2c(C)c(OCC(=O)N(C)C)ccc12	6%	-3	.	.	.	.
COc1ccc(-c2nnc3n2CCN(C(=O)c2cccc(Cl)c2)C3)cc1	0%	.	.	.	.	.
c1ccc(Oc2ccc(-c3ccnc4nc(N5CCOCC5)nn34)cc2)cc1	6%	-6	0%	-118*	.	-10
